# Measured values as given in the supplement of paper PMC6555819.
# How the values were obtained:
# Assay in all cases: PBM binding z-score (relative to random genomic background probes); higher = stronger binding; sequences stand for … in GC…GCGATTGACAGCGTAGAATGAAGG
# [1] = system: RARb homodimer (NR concentration 270 nM)
# How it was run: (§1)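 Scanned fluorescence from custom Agilent 4×180K protein-binding microarrays was regression-normalized. Binding z-scores use random background probes as reference. Ligand-free nuclear receptor dimers were incubated on the arrays for 1 h and detected with antibodies against each partner (one per run).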
# [2] = system: RARg:RXRa (NR concentration 270 nM, RXRa partner concentration 90 nM)
# How it was run: as §1
# [3] = system: RARg homodimer (NR concentration 270 nM)
# How it was run: as §1
# [4] = system: RXRa DBDmut IVT, anti-RXR (DBD mutation: RXRa K156A/R161A, NR concentration 90 nM)
# How it was run: as §1
# [5] = system: RXRa homodimer (NR concentration 180 nM)
# How it was run: as §1
# [6] = system: THRa:RXRa (NR concentration 90 nM, RXRa partner concentration 90 nM)
# How it was run: as §1
# [7] = system: THRa homodimer (NR concentration 90 nM)
# How it was run: as §1
# [8] = system: VDR homodimer (NR concentration 270 nM)
# How it was run: as §1
sequence,measurement,setting,value
TAGCCTAGGTCATTCAGGGGCCAGTCTAGAAAGC,PBM binding z-score,[1],3.1
same,PBM binding z-score,[2],5.97
same,PBM binding z-score,[3],4.33
same,PBM binding z-score,[4],1.66
same,PBM binding z-score,[5],2.98
same,PBM binding z-score,[6],3.27
same,PBM binding z-score,[7],0.478
same,PBM binding z-score,[8],1.43
CCGACTGGGGCATAAGGATACCATAAGCCAGCCC,PBM binding z-score,[1],-0.129
same,PBM binding z-score,[2],-0.00817
same,PBM binding z-score,[3],0.301
same,PBM binding z-score,[4],-0.682
same,PBM binding z-score,[5],0.0556
same,PBM binding z-score,[6],0.92
same,PBM binding z-score,[7],0.5
same,PBM binding z-score,[8],-0.401
AGAACGAGGGCAATGAGTAGATAGCACGGGTGGC,PBM binding z-score,[1],0.9
same,PBM binding z-score,[2],1.33
same,PBM binding z-score,[3],1.4
same,PBM binding z-score,[4],1.67
same,PBM binding z-score,[5],1.14
same,PBM binding z-score,[6],0.671
same,PBM binding z-score,[7],-0.3
same,PBM binding z-score,[8],0.678
CGAACTAGGTCATTGGCAGGACAGTGAATAGTAA,PBM binding z-score,[1],2.75
same,PBM binding z-score,[2],4.52
same,PBM binding z-score,[3],4.07
same,PBM binding z-score,[4],2.36
same,PBM binding z-score,[5],2.52
same,PBM binding z-score,[6],3.09
same,PBM binding z-score,[7],0.749
same,PBM binding z-score,[8],0.995
ATCTCTAGGTAAGAAGTTCAGTGAAAGAGAGGAC,PBM binding z-score,[1],1.85
same,PBM binding z-score,[2],1.25
same,PBM binding z-score,[3],1.48
same,PBM binding z-score,[4],0.26
same,PBM binding z-score,[5],0.531
same,PBM binding z-score,[6],0.982
same,PBM binding z-score,[7],0.234
same,PBM binding z-score,[8],1.52
CAGCCTAGCTCAGGGCCAGTATAGGAGGAACGTT,PBM binding z-score,[1],-0.467
same,PBM binding z-score,[2],-0.693
same,PBM binding z-score,[3],-0.422
same,PBM binding z-score,[4],-0.824
same,PBM binding z-score,[5],-0.971
same,PBM binding z-score,[6],-0.848
same,PBM binding z-score,[7],-0.716
same,PBM binding z-score,[8],-0.754
AGTCAAAGTTCATCTAAGTAACGTAAGATATGCT,PBM binding z-score,[1],3.78
same,PBM binding z-score,[2],5.58
same,PBM binding z-score,[3],6.53
same,PBM binding z-score,[4],4.81
same,PBM binding z-score,[5],5.21
same,PBM binding z-score,[6],2.57
same,PBM binding z-score,[7],-0.213
same,PBM binding z-score,[8],4.88
